# Pf Dd2 growth – qHTS Primary assay for Inhibitors of Plasmodium falciparum Dd2 growth in vitro. P. falciparum Dd2 growth, SYBR Green, 72 h. Potency, µM (highest dose often 28.9 µM), for the others: top-dose activity, negative = inhibition, hits mostly inhibitors. 4.3% of 120,000 active. AID 1347417, 2020; active means well fitted inhibition curve with a large enough effect;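 further: plate controls were DMSO vehicle for no effect and reference drug for full effect; nearly all actives have a fitted effect of over 65% in size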
#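 Infected erythrocytes (Dd2, 0.3% parasitemia, 2.5% hematocrit final) are added to compound in RPMI-1640/Albumax II medium, grown 72 h at 37C in low oxygen, then lysed with saponin/Triton-X containing SYBR Green and read by fluorescence.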
# The depositor's hits bear a star; i = inactive; [ ] = another dose, or the depositor's remark. The sample as a whole holds a higher share of hits than the screen did. Potency means the concentration at half of the fitted maximal effect.
SMILES,Pf Dd2 growth
O=C(c1ccccc1Cl)N1CCC2(CC1)CCN(Cc1cccs1)c1ccccc1O2,10µM*
Cc1cc(C[C@@H]2COC[C@@H]2NC(=O)c2cc(CC(C)C)nc(N)n2)on1,9%
COCCC1(NS(C)(=O)=O)CCNCC1,-14%
O=C(c1ccccc1)N1CCc2nc(C3CC3)nc(-c3ccc(O)cc3)c2CC1,-2%
CCOc1ccc(CN2C(=O)c3ccccc3Sc3ccc(C(=O)NCCCN4CCOCC4)cc32)cc1,i
Cc1ccc(CCNC(=O)c2ccc3c(c2)N(Cc2ccc(F)cc2)CCS3)cc1,10%
CC(C)CNC(=O)C1CCc2ncc(-c3ccsc3)n2C1 (configuration not stated),i
CCc1cccc(NC(=O)c2cc3c(=O)oc4ccc(C)cc4c3s2)c1,68%
O=C(O)c1ccccc1C(=O)N1Cc2[nH]cnc2C[C@H]1c1nc(-c2ccncc2)no1,-13%[44.1 µM]
O=C(c1cccs1)N1CCC(c2nc(C3CCOCC3)no2)C1 (configuration not stated),1%
CN1CCCC2(C1)CN(Cc1cccnc1)c1ccc(C(=O)NCc3cccs3)cc12 (configuration not stated),-8%[44.1 µM]
O=C(c1c(F)cccc1F)N1CCC(OC2CCN(Cc3ccccc3)CC2)CC1,11µM*
CCCCNC(=O)C(CC)Sc1nc2ccccc2c(=O)n1Cc1ccco1 (configuration not stated),3%
CCNC(=O)N[C@@H]1C=C[C@@H](c2c(C)nn(-c3ccc(OC)cc3)c2C)C1,10µM*
O=C(Cn1ncc2c3ccccc3n(Cc3ccc(F)cc3)c2c1=O)NC1CCCCCC1,i
CC(C)N1C[C@H](O)C[C@H]1c1nnc2n1CCN(C(=O)c1ccnn1C)CC2,14%
Cc1cc(Nc2cccc(C(F)(F)F)c2)nc2ccc(NC(=O)c3cncc(Br)c3)cc12,0.18µM*
O=C(N[C@H]1CCN2C(=O)c3cc(-c4ccccc4F)ccc3NC(=O)[C@H]12)c1cnccn1,5.6µM*
CCCN(CCC)CCCNC(=O)c1cn(CC)c2ccc(S(=O)(=O)N3CCc4ccccc4C3)cc2c1=O,-18%
COc1ccccc1C(=O)N1CC(Oc2cccc(-c3nc(-c4ccccc4)no3)c2)C1,1%[5.79 µM]
Cc1ccc(-n2ncc(C(=O)N3CCCCC3)c2C2CCN(C(=O)OC(C)(C)C)CC2)cc1C,-5%
COC(=O)c1ccc(NC(=O)C(=O)NCC(c2cccnc2)N2CCN(c3ccccc3)CC2)cc1 (configuration not stated),-10%
CCC(=O)N1CCN(c2nc3c(s2)CC(C(=O)Nc2ccc(F)cc2F)CC3)CC1 (configuration not stated),5µM*
Cc1ccc(C(=O)N2CC[C@H](N3CCN(C)CC3)[C@H](CCCO)C2)cc1C,11%
CC1CCN(C(=O)c2c(NC(=O)c3ccccc3F)sc3c2CCC(C(C)(C)C)C3)CC1 (configuration not stated),8.9µM*
SMILES,Pf Dd2 growth
COC(=O)c1cccc(CN2C(=O)SC(Nc3ccccc3C)C2=O)c1 (configuration not stated),26%
Nc1nc2nc(-c3ccccc3)cc(=O)n2[nH]1,120%
Cc1noc(-c2cccn3c(CNC(=O)c4ccccc4)nnc23)n1,-10%
O=C(c1cccc2[nH]ccc12)N1CCC2(CC1)N(Cc1cccc(F)c1)C(=O)CS2=O (configuration not stated),-7%
O=c1[nH]c(C2CCCN(Cc3ccccc3)C2)nn1-c1ccccc1 (configuration not stated),-22%[44.1 µM]
O=C(NC1CC(=O)N(c2cccc(F)c2)C1)C1CCCCC1 (configuration not stated),24%
O=C(Nc1nccs1)C1CC(=O)N(c2n[nH]c3cccc(F)c23)C1 (configuration not stated),1%
O=C(Nc1ccc(O)c(-c2nc3ccccc3o2)c1)c1ccc(Br)cc1,2.8µM*
C#CCNC(=O)C[C@@H]1C[C@@H](C(C)C)[C@H](CNC(=O)c2ccccn2)C=C1C,-10%[44.1 µM]
O=C(O)c1ccc(CN2CC[C@@H](c3ccc4ccccc4c3)[C@H](O)C2)cc1,-25%
COc1cccc(COC2CN(C(=O)CCc3scnc3C)CC(=O)N(Cc3ccccn3)C2)c1 (configuration not stated),4%
O=C(c1ccc2cc[nH]c2c1)N1CCC(Cc2nncn2CC2CC2)C1 (configuration not stated),i
O=C(C1NCCc2[nH]cnc21)N1CCc2c(nc(CC3CC3)[nH]c2=O)C1 (configuration not stated),-22%
COC[C@@H]1CN(c2cnccn2)C[C@H]1C(=O)NCc1ccco1,-16%
Cc1noc(C)c1CCCNC(=O)CCC[C@@H]1[C@H]2CCCN3CCC[C@@H](CN1C)[C@@H]23,-9%
Cc1ccc(O)c(NC(=O)COCc2cc(-c3ccco3)on2)c1,18%
COc1ccccc1N1CCN(C2CCCN(Cc3nc(C(N)=O)no3)C2)CC1 (configuration not stated),-21%
Cc1noc(-c2cccn3c(CNC(=O)c4cccc(N(C)C)c4)nnc23)n1,0.56µM*
COc1cccc(-c2ccccc2NC(=O)C2CCN(Cc3ccccc3F)CC2)c1,-19%
COc1cccc(CN2CCCN(Cc3ccncc3)C(c3ccccc3)CC(=O)NCC2)c1 (configuration not stated),1.4µM*
COC(=O)[C@@H]1Cc2ncn(Cc3ccc(OC)cc3)c2CN1C(=O)c1ccc(C#N)cc1,i
O=C(Nc1ccc2c(N3CCCCC3)ncnc2c1)c1ccc(F)cc1,3.2µM*
Cc1cnc(C2CC2)n1C1CCN(C(=O)NC(C)C)CC1,-14%
COc1cccc(NS(=O)(=O)c2ccc3c(c2)[C@H]2C=CC[C@H]2[C@@H](c2ccccc2Cl)N3)c1,10µM*
CCCN(CCC)CC(O)Cn1cc(/C=C/C(=O)c2ccc(OC)cc2)c2ccccc21 (configuration not stated),3.2µM*
SMILES,Pf Dd2 growth
CS(=O)(=O)N1CCC2(CC1)SCC(=O)N2c1ccccc1,-8%
COc1ccc(-c2cc(-c3ccncc3)c3cncn3c2)cc1,11µM*
CN1CC[C@H]2CN(S(=O)(=O)c3cc(C(=O)O)c(Cl)cc3F)C[C@H]21,-11%
c1ccc(-c2cnc([C@@H]3COCCN3C3CCC3)[nH]2)cc1,i
COc1ccc(C)cc1NC(=O)N(Cc1ccc(C)o1)C1CCN(C(C)=O)CC1,-17%
O=C(OCc1cc(=O)n2nc(-c3cccs3)sc2n1)c1cccc(Cl)c1,i
Cc1ccc(C(=O)N2CCc3nc(C4CC4)nc(-c4ccc(Cl)cc4)c3CC2)cc1,-15%
Fc1ccc(Nc2nc(-c3ccc(F)cc3)c3c(n2)-c2ccccc2OC3)cc1,3%
O=C(CSc1nc(-c2ccccc2)cc(=O)[nH]1)Nc1ccccc1F,35%
COc1ccc(CCNc2nc(SCc3cccc(F)c3)nc3ccccc23)cc1OC,-18%
Cc1ccc(NC(=O)c2nc(S(C)(=O)=O)ncc2N(Cc2ccco2)Cc2cccs2)c(C)c1,-8%
CCOC(=O)c1cnc2ccc(Cl)cc2c1Nc1ccc(N2CCOCC2)cc1,8.9µM*
CCCn1cc(CN2CCC(CO)(Cc3ccccc3Cl)CC2)c(C)n1,i
COc1ccc(-c2noc(CSc3nnc(C)n3-c3cccc(C)c3)n2)cc1,-2%
CC(=O)c1ccc(NC(=O)N2C[C@@H]3C[C@H](C2)c2ccc(NC(=O)Nc4cccc(C#N)c4)c(=O)n2C3)cc1,-10%
CN1CC2(CCN(C(=O)c3nccn3C)CC2)CC1C(=O)N1CCOCC1 (configuration not stated),34%
Cc1cn2nc(C(=O)NCc3cc(F)cc(F)c3)cc2c(=O)[nH]1,10%
COc1cc2c(cc1OCC1CC1)NC(=O)C21CCN(C(=O)Cc2ccccc2)CC1,i
O=C(O)C1c2ccccc2C(=O)N(Cc2ccccc2)C12CCCC2 (configuration not stated),3%
CCNC(=O)C1N(C(C)C)C(=O)C12CCCC2 (configuration not stated),14%

# Screening data as filed in PubChem.
